NALP3 yeast inh: blocks the NALP3 inflammasome reconstituted in yeast | hit rate 0.39% among 330,000 | Yeast reconstituted NLRP3/ASC/caspase-1, beta-gal luminescence, 24 h | AID 2825 | inhibition, % at 10 µM;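 active = inhibition of 50% or more; inactive = inhibition below 50%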
tim23-1 inh: tim23-1 yeast growth inhibition; S. cerevisiae tim23-1 growth, BacTiter-Glo luminescence, 24 h; inhibition, % at 20 µM; hit rate 1.3% among 330,000; AID 463212;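 active = growth inhibition of the mutant yeast at or above 50%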;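 also: temperature-sensitive mutant grown at 25 °C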
tim10-1 inh: growth inhibitors of tim10-1 mutant yeast; S. cerevisiae tim10-1 ts strain growth, BacTiter-Glo, 24 h; inhibition, % at 20 µM; hit rate 2.2% among 330,000;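 active = inhibition of at least 40%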;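 also: mutant grown at 25 °C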
NALP1 inh: inhibitors of NALP1 inflammasome in yeast; hit rate 0.61% among 280,000; inhibition, % at 10 µM; S. cerevisiae NALP1/ASC/caspase-1 growth, X-gal OD620, 72 h; AID 2071; in the data active = inhibition mostly above about 24%, no sharp cut-off; inactive = mostly below about 32%
TIM10 inh: TIM10 yeast growth inhibition; hit rate 1.4% among 330,000; inhibition, % at 10 µM; AID 463195; S. cerevisiae TIM10 strain growth, BacTiter-Glo luminescence, 24 h;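 active = inhibition of 40% or more at the single tested concentration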;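 also: wild-type TIM10 isogenic control strain grown at permissive 25 °C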
SKKanGAS inh: SKKanGAS growth inhibition; S. pyogenes SKKanGAS, kanamycin growth, BacTiter-Glo, 6 h; hit rate 1.3% among 300,000; AID 1662; inhibition, % at 7.5 µM;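 active = mean replicate score, as percent of positive control median, at least 50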;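 also: strain carries kanamycin resistance gene driven by streptokinase promoter and grows in 40 µg/ml kanamycin; loss of luminescence reflects streptokinase promoter inhibition or plain growth inhibition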
Each line names hits and unclear results; the compound was inactive in the other large screens. The list is not random: actives were taken first. Their share in the collection is about 4.9%.

Cc1ccc(S(=O)(=O)NCC(=O)OCC(=O)N2N=C(c3ccc(Cl)cc3)CC2c2ccco2)cc1C (stereo unspecified)	SKKanGAS inh 70
CCOC(=O)c1ccc2[nH]c3c(c2c1)CCCC3O (stereo unspecified)	none
COC(=O)c1ccc(NC(=O)Nc2ccc([N+](=O)[O-])cc2)cc1	SKKanGAS inh 51
Cc1ccc(C)c(C(=O)CCC(=O)NNC(=O)c2cccs2)c1	none (no result: NALP1 inh, SKKanGAS inh)
COc1cc2ccccc2cc1C(=O)Nc1ccc(Cl)cn1	none
C=CSc1sc(Cl)c(N(CC)CC)c1[N+](=O)[O-]	none
Cc1ccc(N2CCN(c3ccc(C)cc3)C2c2cccnc2)cc1	NALP1 inh 40
COc1cc(Br)cc(/C=C/c2ccc3cccc(O)c3n2)c1OC	SKKanGAS inh 93.0
CCC(C)COC(=O)C(C#N)c1nc2ccccc2nc1N1CCCCC1 (stereo unspecified)	SKKanGAS inh 52.8
CN(CC(=O)Nc1ccc(F)c(F)c1F)C(=O)c1ccc2c(c1)S(=O)(=O)N=C1CCCCCN12	none (no result: NALP1 inh)
CCCn1c(N)c(C(=O)CSc2nnc(C3CC3)n2C2CC2)c(=O)[nH]c1=O	none (no result: NALP1 inh, SKKanGAS inh)
CC1CN(S(=O)(=O)c2cccc(C(=O)NCCC3=CCCCC3)c2)CC(C)O1 (stereo unspecified)	none (no result: NALP1 inh)
O=C(COn1nnc2ccc(Cl)cc21)Nc1ccc(F)cc1	none
COc1ccc(-c2[nH]ncc2/C=N\NC(=O)c2cccs2)cc1OC	none (no result: SKKanGAS inh)
CCCN(CC1CC1)C(=S)Nc1ccc(Oc2ccccc2)cc1	NALP1 inh 61.2
COc1ccc(-c2cc(C(F)F)n3ncc(C(=O)Nc4cc(C)on4)c3n2)cc1	NALP1 inh 42.9
COC(=O)c1c(C)[nH]c(C(=O)OCC(=O)N(CC(C)C)c2c(N)n(Cc3ccccc3)c(=O)[nH]c2=O)c1C	SKKanGAS inh 67 (no result: NALP1 inh)
Cc1occc1C(=O)N/N=C/c1c(O)ccc2ccccc12	SKKanGAS inh 94
Clc1cccc(CN2CCCCCC2)c1Cl	none
Cc1[nH]c(-c2ccccn2)nc(=S)c1Cl	SKKanGAS inh 88.2 (no result: NALP1 inh)
COc1ccccc1N1CCN(C(=O)c2cccc(S(=O)(=O)NCc3cccnc3)c2)CC1	none (no result: NALP1 inh, SKKanGAS inh)
CC(=O)n1cc(Nc2ccc([N+](=O)[O-])cc2)c2ccccc21	none
CCN(CC)S(=O)(=O)c1cccc(C(=O)Nc2nc3cc4c(cc3s2)OCCO4)c1	SKKanGAS inh 71
Nc1c(C(=O)O)sc2nc3c(cc12)CCCC3	none (no result: NALP1 inh)
CCOc1ccc2nc(SC3CC(=O)N(c4ccc(OC)cc4)C3=O)sc2c1 (stereo unspecified)	none
CCOC(=O)c1ccc(NC(=O)COc2ccc(S(=O)(=O)NC(C)CC)cc2)cc1 (stereo unspecified)	NALP1 inh 28
CC1CC(=O)c2c(cc3c(-c4c(O)cc(O)c5c(O)c6c(cc45)OC(C)CC6=O)c(O)cc(O)c3c2O)O1 (stereo unspecified)	SKKanGAS inh 107
N#C/C(=C(/O)CCl)c1nc2c(s1)CCc1ccccc1-2	SKKanGAS inh inconclusive
CN1C(=O)/C(=C\c2ccccc2)Sc2ccc(C(=O)N3CCN(c4ccccn4)CC3)cc21	none (no result: NALP3 yeast inh, tim23-1 inh, tim10-1 inh, TIM10 inh, SKKanGAS inh)
CCOc1ccc(S(=O)(=O)Nc2ccc(C(=O)NN)cc2)cc1	none (no result: NALP1 inh)
Cc1cccc(NC(=O)c2nc[nH]c2C(=O)N[C@@H](CCCCNC(=O)OC(C)(C)C)C(=O)OC(C)(C)C)c1	SKKanGAS inh 91 (no result: NALP1 inh)
CCOc1ccccc1CN1CCN(Cc2nc3c(s2)CCCC3)CC1CCO (stereo unspecified)	NALP1 inh 35
O=C(NC1CCSc2ccccc21)c1cc([N+](=O)[O-])ccc1N1CCOCC1 (stereo unspecified)	none (no result: NALP1 inh)
CCOC(=O)N1CCN(C(=O)c2cc3n(n2)C(C(F)(F)F)CC(c2ccc4c(c2)OCO4)N3)CC1 (stereo unspecified)	SKKanGAS inh 54.5
COc1cc(/C=N/NC(=O)c2cncc(Br)c2)cc([N+](=O)[O-])c1O	SKKanGAS inh 107.7
Cc1cc(Oc2cnn(C(C)(C)C)c(=O)c2Cl)cc(C(C)C)c1	SKKanGAS inh 59.0
O=C(c1cccc([N+](=O)[O-])c1)c1ccc2c(c1)OCCOCCOCCOCCO2	none
O=S(=O)(CCSc1nc2ccccc2o1)c1nc2ccccc2s1	none
Cc1cc(Nc2ccccc2)n(-c2cccc(Cl)c2)n1	none
CC(OC(=O)C1=COCCO1)C(=O)Nc1ccc(Oc2ccccc2)cc1 (stereo unspecified)	NALP1 inh 36
O=C(c1ccc(Cl)c([N+](=O)[O-])c1)N1CCCc2ccccc21	none
O=C(Nc1ccc(Cl)cn1)Nc1ccc(Cl)cn1	NALP1 inh 30.3
